Data published in PubChem BioAssay (NCI).
Compounds without any hit were thinned out: in the full panel of roughly 79,000, 15% have a hit. Active and inactive are the calls of the source. No stated cut-off is given here; in the data, active means growth inhibition above about 70%; inactive means the rest. Where a SMILES comes first, the peptide text is derived from it. The star is where a group is joined. Cbz = O=C(OCc1ccccc1)*

Assay: NCI Yeast Anticancer Drug Screen. Data for the rad50 strain (AID 155);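 further: 0% = growth of vehicle-only cultures of the same strain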
Conditions: S. cerevisiae rad50 strain growth inhibition; at 50.0 µM; active compounds read high
How it was run: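 Cells are treated with compound, grown, and their growth is then scored against vehicle-only cultures of the same repair-deficient yeast strain.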

Row | SMILES | growth inhibition
1 | COC(=O)C(NC(=O)C(C)NC(=O)C1CCCN1C(=O)CNC(=O)C(CO)NC(=O)C(NC(=O)OCc1ccccc1)C(C)O)C(C)O (configuration not stated) (Cbz-TSGPAT-OMe; configuration not given here) | 3.3% (inactive)
2 | CCCCC(CC)CN(CC(CC)CCCC)C(=O)C(C)OC(=O)C(CC)CCCC (configuration not stated) | 3.7% (inactive)
3 | CCC(=O)Nc1cc([N+](=O)[O-])cc([N+](=O)[O-])c1 | 8.1% (inactive)
4 | C=C(Br)CNCC(=C)Br | 2.2% (inactive)
5 | CN(C)Cc1cc(C(=O)/C=C/c2c(Cl)cccc2Cl)cc(CN(C)C)c1O | -32% (inactive)
6 | CC(C)(C)c1ccc(C(=O)N2CCOC23CCCCC3)cc1 | -11.7% (inactive)
7 | O=C(O)c1ccc(C2C3C=CC(C3)C2[N+](=O)[O-])cc1 (configuration not stated) | 6.15% (inactive)
8 | CCC/C=C/c1cc2c(cc1O)CC[C@@H]1[C@@H]2CC[C@]2(C)[C@@H](O)CC[C@@H]12 | 19.2% (inactive)
9 | O=C1c2ccccc2-c2oc(=O)c3ccccc3c21 | -19.9% (inactive)
10 | O=c1[nH]c2cc(Cl)ccc2nc1/C=C(\O)c1cccc2ccccc12 | 40.9% (inactive)
11 | CC(=O)OC/C=C(\C)CCC=C(C)C | -21.6% (inactive)
12 | CCCCCCCSCC(O)COC(c1ccccc1)(c1ccccc1)c1ccccc1 (configuration not stated) | -17.5% (inactive)
13 | NC(=O)NNc1ccccc1 | 3.6% (inactive)
14 | Cn1c(=O)c(C(c2ccccc2)c2c(O)c3ccccc3n(C)c2=O)c(O)c2ccccc21 | 12.1% (inactive)
15 | CCCc1[nH]n(-c2cccc([N+](=O)[O-])c2)c(=O)c1N=Nc1ccc(Cl)cc1 | 40.9% (inactive)
16 | N#CCCN(c1ccc(C=O)cc1)S(=O)(=O)c1ccccc1 | -0.1% (inactive)
17 | O=[N+]([O-])c1c(O)c(O)c2ccccc2c1Nc1ccccc1 | -29.9% (inactive)
18 | COc1ccc(OC)c(CCCCC(N)=O)c1 | -19.8% (inactive)
19 | c1ccc(CCN=C2c3ccccc3-n3cccc32)nc1 | 33.5% (inactive)
20 | CSc1nnc(CCC(=O)Nc2ccc(Cl)cc2Cl)o1 | 0.75% (inactive)
21 | COc1cc(C(=O)Nc2ccc(S(=O)(=O)Nc3nc(C)cc(C)n3)cc2)cc(OC)c1OC | -10.7% (inactive)
22 | COC(=O)C1(CC(=O)CC(=O)CC2(C(=O)OC)NC(=S)NC(=O)C2C#N)NC(=S)NC(=O)C1C#N (configuration not stated) | -17.4% (inactive)

Assay: NCI Yeast Anticancer Drug Screen. Data for the mec2-1 strain (AID 157)
Conditions: S. cerevisiae mec2-1 strain, at 50.0 µM, active compounds read high
How it was run: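 Readout is yeast growth inhibition, normalised to vehicle-treated controls, in the mec2-1 strain exposed to compound.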

Row | SMILES | growth inhibition
23 | Cc1ccc(S(=O)(=O)N/N=C/c2oc(-c3ccncc3)c(-c3ccncc3)c2[N+](=O)[O-])cc1 | 10.8% (inactive)
24 | O=C1C=C(Nc2cccnc2)c2ccccc2C1=O | -7.2% (inactive)
25 | COc1ccc(-c2coc3cc(O)cc(O)c3c2=O)cc1 | 22.6% (inactive)
26 | Cn1cc(/C=C/C(=O)c2ccccc2[N+](=O)[O-])c2ccccc21 | 12.9% (inactive)
27 | C=CCOC(C)OCC=C | 7.9% (inactive)
28 | O=c1[nH]nnc2ccccc12 | 4.8% (inactive)
29 | COc1ccc(C)c(C2=CCCCC2)c1 | 3.45% (inactive)
30 | C=CCc1ccc(O)c(OC)c1 | -3.25% (inactive)
31 | O=C1NCC2(CCN(Cc3ccccc3)CC2)N1c1ccccc1 | 3.05% (inactive)
32 | CN(C)c1nc2[nH]ncc2c(=O)[nH]1 | 1.25% (inactive)
33 | Cc1c(-c2ccc3c(c2)COC3)sc(N)c1C#N | -4.3% (inactive)
34 | COc1ccc(NC(=O)CC(=O)N/N=C/c2ccc(N(CCC#N)S(=O)(=O)c3ccccc3)cc2)cc1 | -11.8% (inactive)
35 | CC12CC(=O)C3C(CCC4=CC(=O)CCC43C)C1CC=C2CC(=O)O (configuration not stated) | 1.15% (inactive)
36 | COc1ccc(C2S/C(=C\c3cccc(O)c3)C(=O)N2NC(=O)Cc2ccccc2)cc1 (configuration not stated) | -34.5% (inactive)
37 | CCS(=O)(=O)OCCOC | -26.1% (inactive)
38 | O=C1C=C/C(=N/c2ccc(O)o2)c2ccccc21 | 52.3% (inactive)
39 | CCCN1CCc2c([nH]c3cc(OC)ccc23)C1C (configuration not stated) | -4.15% (inactive)
40 | CC(C)=NC(C(=O)O)C(C)(C)S (configuration not stated) | -15.2% (inactive)
41 | COC(=O)C(NC(=O)C(C)NC(=O)C1CCCN1C(=O)CNC(=O)C(CO)NC(=O)C(NC(=O)OCc1ccccc1)C(C)O)C(C)O (configuration not stated) (Cbz-TSGPAT-OMe; configuration not given here) | -5.9% (inactive)
42 | CCCCC(CC)CN(CC(CC)CCCC)C(=O)C(C)OC(=O)C(CC)CCCC (configuration not stated) | 6.1% (inactive)

Row | SMILES | growth inhibition
43 | CCC(=O)Nc1cc([N+](=O)[O-])cc([N+](=O)[O-])c1 | -7.3% (inactive)
44 | C=C(Br)CNCC(=C)Br | 7.25% (inactive)
45 | CN(C)Cc1cc(C(=O)/C=C/c2c(Cl)cccc2Cl)cc(CN(C)C)c1O | -17.6% (inactive)
46 | CC(C)(C)c1ccc(C(=O)N2CCOC23CCCCC3)cc1 | -20.1% (inactive)
47 | O=C(O)c1ccc(C2C3C=CC(C3)C2[N+](=O)[O-])cc1 (configuration not stated) | -18.8% (inactive)
48 | CCC/C=C/c1cc2c(cc1O)CC[C@@H]1[C@@H]2CC[C@]2(C)[C@@H](O)CC[C@@H]12 | 16.4% (inactive)
49 | O=C1c2ccccc2-c2oc(=O)c3ccccc3c21 | -1.5% (inactive)
50 | O=c1[nH]c2cc(Cl)ccc2nc1/C=C(\O)c1cccc2ccccc12 | 15.2% (inactive)
51 | CC(=O)OC/C=C(\C)CCC=C(C)C | -23.4% (inactive)
52 | CCCCCCCSCC(O)COC(c1ccccc1)(c1ccccc1)c1ccccc1 (configuration not stated) | -28.6% (inactive)
53 | NC(=O)NNc1ccccc1 | 6.2% (inactive)
54 | Cn1c(=O)c(C(c2ccccc2)c2c(O)c3ccccc3n(C)c2=O)c(O)c2ccccc21 | 6.5% (inactive)
55 | CCCc1[nH]n(-c2cccc([N+](=O)[O-])c2)c(=O)c1N=Nc1ccc(Cl)cc1 | 24.1% (inactive)
56 | N#CCCN(c1ccc(C=O)cc1)S(=O)(=O)c1ccccc1 | -13% (inactive)
57 | O=[N+]([O-])c1c(O)c(O)c2ccccc2c1Nc1ccccc1 | -5.8% (inactive)
58 | COc1ccc(OC)c(CCCCC(N)=O)c1 | -8.2% (inactive)
59 | c1ccc(CCN=C2c3ccccc3-n3cccc32)nc1 | 0.95% (inactive)
60 | CSc1nnc(CCC(=O)Nc2ccc(Cl)cc2Cl)o1 | 12.5% (inactive)
61 | COc1cc(C(=O)Nc2ccc(S(=O)(=O)Nc3nc(C)cc(C)n3)cc2)cc(OC)c1OC | -21.9% (inactive)
62 | COC(=O)C1(CC(=O)CC(=O)CC2(C(=O)OC)NC(=S)NC(=O)C2C#N)NC(=S)NC(=O)C1C#N (configuration not stated) | 19.9% (inactive)
